Rows were chosen to be rich in hits. Some 7.9% of all compounds tested hit in one or more screens of this group.
HT1080 IDH1KD tx – kills HT-1080 cells with IDH1 knockdown; Potency, µM (top dose mostly 46.1 µM), for inactives: at the top dose activity, negative = toxicity, actives largely listed as cytotoxic; AID 686971; HT-1080 IDH1 knockdown viability, ATP luminescence, 48 h; 2% of 360,000 active;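 also: 0% = DMSO wells and -100% = cell-free medium wells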
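Viability of IDH1-knockdown HT-1080 fibrosarcoma cells was assessed by CellTiter-Glo after 48 h at 37 °C with titrated compound; concentration-effect curves were classified by fit quality and response size.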
MCF10A rereplic – DNA re-replication induction in MCF 10a cells | 2.9% of 350,000 active | MCF 10A DNA re-replication, Hoechst nuclear intensity, 48 h | Potency, µM (titrated, usually from 46.1 µM), for the others: at the top dose activity, positive = re-replication, hits mostly activators; also: % of control where 0% means no effect; nearly all actives have a fitted effect of over 50% in size
KB-V1 MDR tox – KB-V1 MDR subline cytotoxicity | KB-V1 MDR cells viability, CellTiter-Glo, 72 h | Potency, µM (top dose mostly 46.1 µM), most hits filed as cytotoxic | 3.4% of 400,000 active; also: % is scaled to controls: 0 for no effect and ±100 for the full control effect; nearly all actives have a fitted effect of over 60% in size
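Cytotoxicity toward P-gp-expressing KB-V1 cells was determined as loss of CellTiter-Glo luminescence after 72 h at 37 degrees C. Compounds were tested in quantitative HTS format across a concentration range, with curves fitted to normalized data.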
HT1080NT lethal – kills 2HG-producing HT-1080-NT fibrosarcoma cells | HT-1080-NT fibrosarcoma viability, CellTiter-Glo ATP luminescence, 48 h | Potency, µM (top dose mostly 46.1 µM), for the others: at the highest dose activity, negative = less viability, most hits filed as cytotoxic | 1.6% of 360,000 active | AID 686970;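 also: NT is the 2HG producing partner of a matched IDH1 knockdown line; 0% = DMSO-treated cells and -100% = media-only wells without cells; nearly all actives have a fitted effect of over 55% in size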
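Luminescent CellTiter-Glo readout after 48 hours of compound exposure at 37 degrees C defined viability of HT-1080-NT cells. Activity was normalized to DMSO wells and cell-free media wells; concentration-response curves were fitted and assigned curve classes.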
KB-3-1 tox – KB-3-1 parental cell cytotoxicity; AID 1347075; KB-3-1 viability, CellTiter-Glo ATP luminescence, 72 h; 1.4% of 400,000 active; Potency, µM (top dose mostly 46.1 µM), usual class: cytotoxic; also: % is scaled to controls: 0 for no effect and ±100 for the full control effect; nearly all actives have a fitted effect of over 60% in size
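Multi-concentration cytotoxicity screen in KB-3-1 cells grown in DMEM lacking phenol red with 10% FBS. After 72 h at 37 °C with compound, ATP-dependent luminescence was recorded.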
SW480 rereplic – DNA re-replication induction in SW480 cells | SW480 DNA re-replication, Hoechst DNA content imaging, 48 h | Potency, µM (titrated, usually from 46.1 µM), for the others: at the top dose re-replication activation, actives largely listed as activators | AID 624297 | 1.8% of 340,000 active; also: % of control where 0% means no effect; nearly all actives have a fitted effect of over 55% in size
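Readout is total intensity of Hoechst-stained nuclei, excited at 405 nm and collected at 500-530 nm. Compound treatment lasted 48 hr at 37 C in 5% CO2 before staining.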
* marks the source's active call; other numbers are inactive results; i = inactive; u = inconclusive; x = no result shown; [ ] = another dose, or the depositor's remark. Calls follow the shape of the dose curve; as a rule, active = well fitted curve in the direction sought with a large enough effect; inconclusive = small, poorly fitted or top-dose-only effect, or another doubt; inactive = no such curve, though single readings can be large; an effect the other way counts as inactive or inconclusive. Potency is read from the fitted curve at half-maximal effect.

SMILES | HT1080 IDH1KD tx | MCF10A rereplic | KB-V1 MDR tox | HT1080NT lethal | KB-3-1 tox | SW480 rereplic
O=C(Nc1ccc2c(c1)OCCO2)c1cccc2nc3ccccc3nc12 | -14% | u | 6.5µM* | -2% | u | 5%
CCOc1ccc(-c2csc(NC(=O)CSC3=NC(=O)CN3C(C)=O)n2)c2ccccc12 | 4% | u | i | -4% | i | 1%
CN(Cc1ccccc1)C(c1cc2ccccc2o1)c1nnnn1C(C)(C)C (stereo unspecified) | -19% | x | i | -18% | u | x
CN(C)c1ccc(/C=C/c2cccc3ccccc23)cc1 | x | x | i | x | i | x
O=C(Nc1ccc(S(=O)(=O)NCc2cccnc2)cc1)c1ccccc1Cl | -9% | 20% | i | 1% | i | 2%
COc1ccc(N2C(=O)C(C)(C)C2c2c(O)ccc3ccccc23)cc1 (stereo unspecified) | -29% | u | i | -10% | i | u
C/C(=N\NC(=S)NCc1ccccc1)c1ccc(C(C)(C)C)cc1 | u | u | 18µM* | -26% | i | 4%
COc1cccc(NC(=O)N(CCCN2CCOCC2)C(C)c2cc3ccccc3o2)c1 (stereo unspecified) | -12% | 25% | i | 16µM* | i | 15%
COc1ccc(OCCCC(=O)Nc2ccc(OC)c(S(=O)(=O)N3CCOCC3)c2)cc1 | -3% | 6% | i | -2% | i | -28%
O=C(NCC1CCCO1)c1cc(S(=O)(=O)N2CCOCC2)ccc1Cl (stereo unspecified) | 0% | -3% | i | 0% | i | 1%
Cc1ccc(S(=O)(=O)Nc2ccc(O)c(Sc3ncn[nH]3)c2)cc1 | 4% | -36% | i | 14% | i | -19%
N#CC1=C(SCC(=O)c2ccc(Cl)cc2)NC2=C(C(=O)CCC2)C1c1ccco1 (stereo unspecified) | 18µM* | 11µM* | i | 18µM* | u | u
COc1ccc(C2=Nn3c(nnc3-c3ccc(OC)cc3)SC2)cc1 | u | 0.92µM* | 1.3µM* | u | 0.65µM* | 1.8µM*
COc1ccccc1NC(=O)COc1ccccc1 | -5% | u | i | 2% | i | u
C=CCOc1cccc(C2C(C(=O)c3cc4ccccc4o3)=C(O)C(=O)N2c2cc(C)on2)c1 (stereo unspecified) | -6% | 21µM* | i | u | i | u
CCOc1ccc(-n2c(SC(C)C)nc3c(c2=O)SCC3)cc1 | -21% | 19% | 2.9µM* | -16% | i | 14%
Fc1ccccc1NC(=S)N1CCN(c2ccccn2)CC1 | 12% | u | 21µM* | 11% | i | 10%
Cc1ccc(-c2nnc(NC(=O)CCS(=O)(=O)c3ccc(F)cc3)o2)c(C)c1 | -8% | 8.2µM* | i | -14% | i | 1%
Nc1[nH]c(N=NC(=O)c2ccccc2O)c2ccccc12 | -26% | u | 21µM* | -5% | u | u
O=S(=O)(c1ccccc1Cl)N1CCN(c2nc(-c3cccs3)nc3ccccc23)CC1 | 8% | x | x | 29% | x | x
Cc1ccc(C(c2nnnn2C(C)(C)C)N(Cc2ccco2)Cc2cccs2)cc1 (stereo unspecified) | -15% | 21% | u | -7% | 16µM* | 19%
Cc1ccc(NC(=O)c2ccc(N3CCOCC3)c([N+](=O)[O-])c2)cc1S(=O)(=O)N1CCOCC1 | -15% | 1% | u | -3% | 21µM* | -10%
O=C(Nc1ccccc1N1CCOCC1)c1ccc2ccccc2c1 | 1% | 7% | i | 0% | i | 26%
Cc1c(C(O)CN2CCN(Cc3ccc4c(c3)OCO4)CC2)c2ccccc2n1C (stereo unspecified) | 11µM* | 19% | i | u | i | u
O=C(Nc1nc(-c2ccco2)c(-c2ccco2)s1)c1c(F)cccc1Cl | 2% | 20% | i | -9% | i | -1%
SMILES | HT1080 IDH1KD tx | MCF10A rereplic | KB-V1 MDR tox | HT1080NT lethal | KB-3-1 tox | SW480 rereplic
CCOc1ccc(N(CC(=O)Nc2ccccc2OCC)S(=O)(=O)c2c(C)noc2C)cc1 | 2.3µM* | 1.3µM* | 5.8µM* | 2.3µM* | 3.3µM* | 5.8µM*
CCOC(=O)[C@]12CCCC=C1N(Cc1ccc3c(c1)OCO3)C(=O)[C@H](CC(=O)NCCc1ccccc1OC)C2 | -28% | x | 23µM* | u | u | x
CCn1c(/C=C\c2ccccc2C)nc2ccccc2c1=O | 3% | 0% | u | -1% | i | 19%
O=C1NC(c2ccc3ccccc3c2)Nc2ccccc21 (stereo unspecified) | u | x | 16µM* | u | u | x
O=C(CC1C(=O)NCCN1Cc1cccc(F)c1)NCCCCCN1CCOCC1 (stereo unspecified) | 10% | 2% | i | 9% | i | 0%
CCc1ccc(C2Sc3ccccc3NC3=C2C(=O)c2ccccc23)cc1 (stereo unspecified) | x | x | u | x | i | x
CN(C)/N=C/c1c(O)ccc2ccccc12 | -6% | -4% | i | -1% | i | -6%
COc1ccc(C(CCNCc2ccc(N(C)C)cc2)C(C)C)cc1 (stereo unspecified) | u | u | 16µM* | 18µM* | i | u
COc1cccc(S(=O)(=O)Nc2cccc(C(=O)N3CCCCCC3)c2)c1 | 1% | 10% | 15µM* | 8% | i | -37%
N#C/C(=C\c1cn(CCOc2ccccc2)c2ccccc12)C(=O)NCC1CCCO1 (stereo unspecified) | -16% | 19% | 6.5µM* | -2% | i | u
COc1cccc(C2=CC(=O)C[C@H](c3ccc(Cl)cc3)C2)c1OC | -10% | 23µM* | i | -17% | i | 0%
COc1cc(Cl)ccc1OC1(C)CCN(Cc2ccc(-c3ccccn3)cc2)C1 (stereo unspecified) | u | x | i | 16µM* | i | x
O=C(Cn1cnc2c(OCc3ccccc3)ncnc21)NCCc1c[nH]c2ccccc12 | -5% | -22% | i | -2% | i | -57%
COc1ccc(S(=O)(=O)Nc2cccc(-c3ccc(N4CCCC4)nn3)c2)cc1F | x | x | i | x | u | x
COc1ccc(-c2c3c(=O)n(C)c(=O)n(C)c3cn2Cc2ccccn2)cc1 | 3% | 18µM* | i | 1% | i | u
CC1(C)OC(=O)C2=C(C[C@@H](C3CCCC3)O[C@H]2CCc2cccc(Cl)c2)O1 | 2% | x | u | 17% | i | x
Nc1ncnc2c1ncn2C1OC(CO)C(O)C1O (stereo unspecified) | 21% | -2% | i | 19% | i | 11%

From PubChem BioAssay
